Source: PubChem BioAssay (National Center for Advancing Translational Sciences (NCATS))
An excerpt weighted towards active compounds, which were near 7.2% of everything screened.
HEK293 cAMP cs = qHTS Assay for Agonists of the Thyroid Stimulating Hormone Receptor: Activators of Intracellular cAMP Concentrations in Parental HEK 293; parental HEK293 CNG cAMP sensor, membrane potential fluorescence; Potency, µM (highest dose often 57.1 µM), for the others: top-dose activation, hits mostly activators; 73,000 tested, 2.5% active; also: % of control where 0% means no effect; nearly all actives have a fitted effect of over 55% in size
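Counterscreen for endogenous-receptor signalling: CNG-channel HEK 293 cells report cAMP rise by membrane depolarization. After 60 min dye equilibration with 100 uM RO 20-1724, compounds incubated 30 min before bottom-read fluorescence at 590 nm.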
TSHR ag = qHTS Assay for Agonists of the Thyroid Stimulating Hormone Receptor; Thyrotropin receptor (Homo sapiens), P16473; HEK293-CNG-TSHR cells (CNG channel as cAMP sensor), membrane potential dye, cAMP; Potency, µM (highest dose often 57.1 µM), without a hit: at the top dose activation, actives largely listed as activators; 73,000 tested, 0.48% active; active = well fitted activation curve with a large enough effect in the main read-out, with a control signal flat, not every such curve was filed as active; inconclusive = small, poorly fitted or top-dose-only effect, or a change in a side signal; inactive = no such curve, though single readings can be large or run the other way; % of control where 0% means no effect;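 also: the control signal comes from parental cells without the receptor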
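HEK 293 cells stably expressing TSHR and a cAMP-gated CNG channel; parental CNG-only cells as counterscreen. Cells preloaded 60 min with membrane potential dye plus 100 uM RO 20-1724, then compound 30 min; fluorescence read at 590 nm.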
Luciferase inh = qHTS Assay for Inhibitors of Firefly Luciferase. Luciferin 4-monooxygenase (Photinus pyralis), P08659. purified firefly luciferase, luminescence, 8 min. Potency, µM (highest dose often 57.1 µM), for inactives: top-dose activity change, negative = inhibition, usual class: inhibitors. 72,000 tested, 2.2% active; also: % is scaled to controls: 0 for no effect and ±100 for the full control effect; nearly all actives have a fitted effect of over 40% in size
Target sequence (P08659 whole entry, looked up): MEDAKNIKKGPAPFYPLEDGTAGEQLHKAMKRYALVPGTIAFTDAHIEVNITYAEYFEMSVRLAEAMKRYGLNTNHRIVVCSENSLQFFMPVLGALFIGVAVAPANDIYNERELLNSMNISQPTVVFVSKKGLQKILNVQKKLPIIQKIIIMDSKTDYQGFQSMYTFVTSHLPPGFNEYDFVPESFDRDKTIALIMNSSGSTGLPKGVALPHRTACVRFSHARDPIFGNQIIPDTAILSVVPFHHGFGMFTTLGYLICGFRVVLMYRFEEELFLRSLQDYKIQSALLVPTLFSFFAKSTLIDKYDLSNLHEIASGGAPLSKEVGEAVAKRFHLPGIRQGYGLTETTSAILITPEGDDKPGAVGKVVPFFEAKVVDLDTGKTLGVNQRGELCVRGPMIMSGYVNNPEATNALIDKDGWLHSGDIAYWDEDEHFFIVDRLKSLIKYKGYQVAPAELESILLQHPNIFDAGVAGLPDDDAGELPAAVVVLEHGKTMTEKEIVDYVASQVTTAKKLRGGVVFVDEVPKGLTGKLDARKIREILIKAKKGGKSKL
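Firefly luciferase (PKLight detection mix) with 10 uM ATP in pH 7.2 imidazole buffer (KCl, MgCl2, Tween 20, BSA). Compounds tested across a concentration series (qHTS). Luminescence read after 8 min at ambient temperature.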
PK Bst = Pyruvate Kinase; purified pyruvate kinase, luminescence ATP production; ribose 5-phosphate activator present at AC10; Potency, µM; 51,000 tested, 1.2% active; in the data active = potency below about 11 µM; inconclusive = mostly about 12 µM to 25 µM;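 the screen sought inhibitors and activators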;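 also: scaled between full activation by ribose 5 phosphate and full inhibition by luteolin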
ERK AVP inh = qHTS Assay for Inhibitors of the ERK Signaling Pathway using a Homogeneous Screening Assay; HEK293-V1b, vasopressin-stimulated pERK AlphaScreen; Potency, µM (titrated, usually from 57.5 µM), without a hit: at the highest dose activity, negative = inhibition, actives largely listed as inhibitors; 72,000 tested, 0.99% active; AID 995, 2007; also: % is scaled to controls: 0 for no effect and ±100 for the full control effect; nearly all actives have a fitted effect of over 55% in size
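Phosphorylated ERK1/2 detected via AlphaScreen bead proximity in lysates of V1b-expressing HEK293 cells given 25 nM vasopressin for 5 min after 30 min compound exposure (37 °C). AC50 from Hill equation; basal DMSO 0%, vasopressin 100%.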
Tau filament bind = qHTS Assay for Tau Filament Binding | Microtubule-associated protein tau (Homo sapiens), P10636 | recombinant tau filaments, thioflavin S fluorescence, 15 h; filaments grown with octadecylsulfate alongside compound | Potency, µM (top dose mostly 57.1 µM), for inactives: at the highest dose activity change, negative = inhibition | 71,000 tested, 2% active | AID 596, 2007;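 also: % is scaled to controls: 0 for no effect and ±100 for the full control effect; actives lower thioflavin S fluorescence by blocking filaments or displacing dye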
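Thioflavine S fluorescence (ex 450, em 510 nm) reports filaments formed from 1 uM human tau plus 30 uM ODS over 15 h at 37 C (10 mM HEPES pH 7.4, 100 mM NaCl, 5 mM DTT); compounds displacing dye or blocking filaments lower signal.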
The depositor's hits bear a star; ! = repeats disagree; [ ] = remark or other dose. Unless noted, calls follow the shape of the dose curve; as a rule, active = well fitted curve in the direction sought with a large enough effect; inconclusive = small, poorly fitted or top-dose-only effect, or another doubt; inactive = no such curve, though single readings can be large; an effect the other way counts as inactive or inconclusive. Potency is read from the fitted curve at half-maximal effect.

For O=C(NCc1ccccc1)c1c(F)c(F)c(F)c(F)c1F the results were HEK293 cAMP cs inconclusive, TSHR ag inconclusive, Luciferase inh 2.9%, PK Bst >57, ERK AVP inh -14.8% and Tau filament bind 14.2%.
`CCN(C(=O)c1ccc(C(C)(C)C)cc1)c1nnc(Cn2nnc3ccccc32)s1` gave HEK293 cAMP cs 25.1µM*, TSHR ag inconclusive, Luciferase inh 2.5%, PK Bst >57, ERK AVP inh inconclusive and Tau filament bind 17.2%.
Screening O=C(c1cc(-c2ccccc2)on1)N1CCCC1 returned HEK293 cAMP cs 3.9%, TSHR ag -4.5%, Luciferase inh 1.4%, PK Bst >57, ERK AVP inh -4.2% and Tau filament bind 13.1%.
`O=C(CSc1nnc(Cn2nnc3ccccc32)o1)N(Cc1ccc(F)cc1)c1ccccc1` gave HEK293 cAMP cs 15.8µM*, TSHR ag inconclusive, Luciferase inh 1.3%, PK Bst >57, ERK AVP inh -11.9% and Tau filament bind 5.2%.
O=c1c(-c2ccc3c(c2)OCCO3)coc2cc(O)cc(O)c12 was read as HEK293 cAMP cs inconclusive, TSHR ag inconclusive, Luciferase inh inconclusive, PK Bst 5.96*, ERK AVP inh inconclusive and Tau filament bind -7.9%.
For Cc1cc(OCCCn2ccnc2)cc(C)c1Cl the results were HEK293 cAMP cs 24.3%[11.4 µM], TSHR ag 16.2%[11.4 µM], Luciferase inh -1.1%, ERK AVP inh 25.1µM* and Tau filament bind -10.7%[11.4 µM].
`COc1ccc(S(=O)(=O)Nc2ccccc2C(=O)O)cc1` gave HEK293 cAMP cs -5.2% and TSHR ag -0.5%.
Cc1ccc2c(CC(=O)N3CCc4ccccc43)coc2c1 was read as HEK293 cAMP cs inconclusive, TSHR ag inconclusive, Luciferase inh 20µM*, PK Bst >57, ERK AVP inh 19.6% and Tau filament bind -5.4%.
Screening O=c1c(O)c(-c2ccc(O)cc2)oc2cc(O)cc(O)c12 returned HEK293 cAMP cs 11.2%, TSHR ag -3.5%, Luciferase inh 0.5%[11.4 µM], ERK AVP inh inconclusive and Tau filament bind 31.6µM*!.
Screening CN(C)c1ccc(C2(c3ccc(N(C)C)cc3)OC(=O)c3cc(N(C)C)ccc32)cc1 returned HEK293 cAMP cs 1.1%, TSHR ag -1.9%, ERK AVP inh -21.2% and Tau filament bind 14.8%.
COC(=O)C/C=C\[C@@H](C)[C@@H](/C=N\O[C@@H](C)CN1CCCc2nc(C)c(C)cc21)NS(=O)(=O)c1ccc(C)cc1 was read as HEK293 cAMP cs 13.7%[11.4 µM], TSHR ag 0.2%[11.4 µM], Luciferase inh -0.1%[11.4 µM] and ERK AVP inh 2.0%[11.5 µM].
Screening CC(C)CO/N=C1/C[C@@H](O)[C@@H](O)[C@@H]2[C@@H]3C(=O)N(Cc4ccccc4)C(=O)[C@H]3CC[C@@H]12 returned HEK293 cAMP cs -3.8%[11.4 µM], TSHR ag -3.5%[11.4 µM], Luciferase inh 0.3%[11.4 µM] and ERK AVP inh 18.7%[11.5 µM].
For CCC(c1nnnn1C1CCCC1)N1CCN(c2ccccc2F)CC1 (stereo not given) the results were HEK293 cAMP cs inconclusive, TSHR ag inconclusive, Luciferase inh -0.5%, PK Bst >57, ERK AVP inh -10.2% and Tau filament bind -10.6%.
`CC(C)OCCCn1c(-c2ccco2)nc2nc3ccccc3nc21` gave HEK293 cAMP cs 10.4%, TSHR ag 8.9%, Luciferase inh -10.0%, PK Bst >57, ERK AVP inh -26.3% and Tau filament bind 15.8µM*.
Screening Cc1n[nH]c(C)c1N1C(=O)c2cccc3cc(Br)cc(c23)C1=O returned HEK293 cAMP cs -11.9%, TSHR ag -19.5%, Luciferase inh 0.0%, ERK AVP inh inconclusive and Tau filament bind 15.8µM*.
Screening CCOc1ccc(OCC)c(NC(=O)C2COc3ccccc3O2)c1 (stereo not given) returned HEK293 cAMP cs 31.6µM*, TSHR ag inconclusive, Luciferase inh 0.2%, PK Bst >57, ERK AVP inh 11.6% and Tau filament bind 27.9%.
